Experimental data taken from PubChem BioAssay (NCATS).
Values without a mark were called inactive. For some of these results: Results with a measured potency or affinity are listed apart. The source made the active and inactive calls. How the calls were made is not given here.

Key:
[1] = Ebola virus entry assay, green fluorescence channel
[2] = Ebola virus entry assay, blue channel fluorescence
[3] = Ebola virus entry assay, ratio channel
[4] = Ebola virus entry assay, reporter ratio channel; Channel type: primary
Wherever efficacy is given: 0% is about no effect.

| SMILES | efficacy [1] | AC50 [2] | AC50 [3] | AC50 [4] | outcome [3] | outcome [4] |
| --- | --- | --- | --- | --- | --- | --- |
| CCCCCCCCCCCC[N+](C)(C)Cc1ccccc1 | -253% | 22.4 µM (active) | 2.51 µM (active) | 2.51 µM (active) |  |  |
| C[C@]12CCC(=O)C=C1C=C[C@@H]1[C@@H]2CC[C@@]2(C)[C@H]1CC[C@@]21CCC(=O)O1 | 123% | 39.8 µM (active) |  | 39.8 µM (active) | inactive |  |
| O=C(CCCN1CCN(c2ccc(F)cc2)CC1)NC1c2ccccc2CSc2ccccc21 (stereo unspecified) | 64.4% | 8.91 µM (active) | 7.08 µM (active) | 7.08 µM (active) |  |  |
| NCCNc1cccc2ccccc12 | 85.8% | 39.8 µM (active) | 25.1 µM (active) | 25.1 µM (active) |  |  |
| CN(C)CCCSc1ccccc1NC(=O)/C=C/c1ccccc1 | 79.5% | 15.8 µM (active) | 12.6 µM (active) | 12.6 µM (active) |  |  |
| C/C(=C(/OCCOc1ccc(Cl)cc1)c1ccc(Cl)cc1Cl)n1ccnc1 | 81.6% | 39.8 µM (active) |  | 39.8 µM (active) | inactive |  |
| COc1ccccc1N1CCN(CC(O)COc2cccc3ccccc23)CC1 (stereo unspecified) | -101% | 28.2 µM (active) | 12.6 µM (active) | 12.6 µM (active) |  |  |
| CCCC(C(=O)OCCN(CC)CC)(c1ccccc1)c1ccccc1 | -182% | 3.16 µM (active) | 2.24 µM (active) | 2.24 µM (active) |  |  |
| O=C(CCC1CCN(Cc2ccccc2)CC1)c1ccc2c(c1)NCCCC2 | 114% | 7.08 µM (active) | 7.08 µM (active) | 7.08 µM (active) |  |  |
| c1ccc2c(c1)CCc1ccccc1N2 | -29.2% | 17.8 µM (active) |  |  | inactive | inactive |
| Cc1cc(O)c(C(C)C)cc1Cl | -25.5% | 35.5 µM (active) |  |  | inactive | inactive |
| CC(=O)c1ccc2c(c1)N(CCCN1CCC(CCO)CC1)c1ccccc1S2 | 62.5% | 3.16 µM (active) | 2.82 µM (active) | 2.82 µM (active) |  |  |
| C[C@H]1[C@H]2CC[C@H]3[C@@H]4CC=C5C[C@@H](N(C)C)CC[C@]5(C)[C@H]4CC[C@]23CN1C | 108% | 10 µM (active) | 10 µM (active) | 10 µM (active) |  |  |
| Nc1c2c(nc3ccccc13)CCCC2 | 49.8% | 31.6 µM (active) | 31.6 µM (active) | 31.6 µM (active) |  |  |
| N[C@H](C(=O)O)[C@@H](O)c1ccc(O)c(O)c1 | 53.3% | 22.4 µM (active) | 20 µM (active) | 20 µM (active) |  |  |
| c1ccc(OCc2ccc(CCCN3CCOCC3)cc2)cc1 | 89.3% | 22.4 µM (active) | 20 µM (active) | 20 µM (active) |  |  |
| CC1=C(C(=O)OC(C)C)C(c2cccc([N+](=O)[O-])c2)C(C(=O)OC2CN(C(c3ccccc3)c3ccccc3)C2)=C(N)N1 (stereo unspecified) | -152% | 39.8 µM (active) | 28.2 µM (active) | 28.2 µM (active) |  |  |
| CCN(CC)CCCN(c1ccccc1)C1Cc2ccccc2C1 | 47.4% | 3.55 µM (active) | 3.55 µM (active) | 3.55 µM (active) |  |  |
| CCc1cccc(N(C)C(N)=Nc2cccc3ccccc23)c1 | 108% | 20 µM (active) | 14.1 µM (active) | 14.1 µM (active) |  |  |
